Assay results as given in the supplement of paper PMC9446081.
± gives the standard deviation of the averaged measurements.

Tests used:
Test in all cases: relative enzymatic activity vs untreated control (fraction); higher = less inhibition
Conditions in all cases: 100 µM; incubation time: 2 h at 37 C
[1] = test system: DNA gyrase
Protocol: (§1)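 In vitro enzymatic inhibition assays (ProFoldin kits) for 12 purified essential E. coli enzymes or complexes, each treated with 218 active antibacterial compounds at 100 µM for 2 h at 37°C. Read-outs were fluorescence or absorbance (phosphate detection, dye binding), converted to activity via standard curves and expressed relative to untreated DMSO controls.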

[2] = molecular target: DNA helicase (UniProt P0ACB1)
Protocol: as §1

[3] = molecular target: DNA ligase (UniProt B1XA82)
Protocol: as §1

[4] = molecular target: DNA polymerase (UniProt P10443)
Protocol: as §1

[5] = molecular target: DNA primase (UniProt P0ABS7)
Protocol: as §1

[6] = molecular target: GlmU (UniProt A7ZTU1)
Protocol: as §1

[7] = molecular target: Guanlyate kinase (UniProt Q0TBG1)
Protocol: as §1

[8] = molecular target: MurA (UniProt Q3YX52)
Protocol: as §1

[9] = molecular target: T1, MurD (UniProt P14900)
T1 sequence (whole entry): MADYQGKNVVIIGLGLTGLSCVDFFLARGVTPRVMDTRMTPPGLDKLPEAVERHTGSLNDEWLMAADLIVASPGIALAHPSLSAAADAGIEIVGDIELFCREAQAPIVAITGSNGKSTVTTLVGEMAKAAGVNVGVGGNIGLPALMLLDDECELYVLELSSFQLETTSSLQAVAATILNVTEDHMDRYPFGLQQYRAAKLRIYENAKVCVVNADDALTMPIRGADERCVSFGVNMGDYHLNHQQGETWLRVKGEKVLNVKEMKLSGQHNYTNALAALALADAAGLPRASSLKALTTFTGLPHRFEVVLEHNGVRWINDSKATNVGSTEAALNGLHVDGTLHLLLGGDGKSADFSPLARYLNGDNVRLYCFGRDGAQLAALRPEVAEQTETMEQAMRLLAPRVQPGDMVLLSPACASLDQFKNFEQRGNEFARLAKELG
Protocol: as §1

[10] = molecular target: T2, MurF (UniProt P11880)
T2 sequence (whole entry): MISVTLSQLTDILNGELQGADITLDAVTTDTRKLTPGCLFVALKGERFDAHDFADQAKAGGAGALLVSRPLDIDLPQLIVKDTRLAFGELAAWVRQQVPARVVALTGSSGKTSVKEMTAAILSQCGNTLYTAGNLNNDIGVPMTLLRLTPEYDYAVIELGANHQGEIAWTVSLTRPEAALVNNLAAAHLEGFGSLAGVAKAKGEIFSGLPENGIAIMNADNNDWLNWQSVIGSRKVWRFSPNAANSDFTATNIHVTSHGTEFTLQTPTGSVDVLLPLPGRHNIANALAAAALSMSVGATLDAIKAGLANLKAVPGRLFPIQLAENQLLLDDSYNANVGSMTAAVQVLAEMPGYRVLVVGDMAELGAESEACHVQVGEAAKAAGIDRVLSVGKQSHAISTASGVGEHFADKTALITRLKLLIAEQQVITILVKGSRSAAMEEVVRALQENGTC
Protocol: as §1

[11] = test system: RNA polymerase
Protocol: as §1

Chain of Guanlyate kinase (Q0TBG1 whole entry): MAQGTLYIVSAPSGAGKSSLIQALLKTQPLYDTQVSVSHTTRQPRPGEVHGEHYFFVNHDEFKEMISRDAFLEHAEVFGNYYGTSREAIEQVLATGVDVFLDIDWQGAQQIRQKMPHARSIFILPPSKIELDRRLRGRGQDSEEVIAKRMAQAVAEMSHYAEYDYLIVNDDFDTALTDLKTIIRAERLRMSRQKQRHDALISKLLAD
Chain of MurA (Q3YX52 whole entry): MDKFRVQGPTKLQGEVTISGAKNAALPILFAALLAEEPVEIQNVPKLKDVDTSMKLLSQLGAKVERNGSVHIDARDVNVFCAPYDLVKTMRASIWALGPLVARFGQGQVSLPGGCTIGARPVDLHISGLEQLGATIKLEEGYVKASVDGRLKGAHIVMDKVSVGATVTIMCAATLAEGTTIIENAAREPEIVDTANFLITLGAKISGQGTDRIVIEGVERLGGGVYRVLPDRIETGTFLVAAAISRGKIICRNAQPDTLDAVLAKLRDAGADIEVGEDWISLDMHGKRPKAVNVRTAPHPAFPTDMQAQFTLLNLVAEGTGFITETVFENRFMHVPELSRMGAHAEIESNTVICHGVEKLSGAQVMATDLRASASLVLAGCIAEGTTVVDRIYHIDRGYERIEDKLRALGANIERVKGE
Chain of DNA polymerase (P10443 whole entry): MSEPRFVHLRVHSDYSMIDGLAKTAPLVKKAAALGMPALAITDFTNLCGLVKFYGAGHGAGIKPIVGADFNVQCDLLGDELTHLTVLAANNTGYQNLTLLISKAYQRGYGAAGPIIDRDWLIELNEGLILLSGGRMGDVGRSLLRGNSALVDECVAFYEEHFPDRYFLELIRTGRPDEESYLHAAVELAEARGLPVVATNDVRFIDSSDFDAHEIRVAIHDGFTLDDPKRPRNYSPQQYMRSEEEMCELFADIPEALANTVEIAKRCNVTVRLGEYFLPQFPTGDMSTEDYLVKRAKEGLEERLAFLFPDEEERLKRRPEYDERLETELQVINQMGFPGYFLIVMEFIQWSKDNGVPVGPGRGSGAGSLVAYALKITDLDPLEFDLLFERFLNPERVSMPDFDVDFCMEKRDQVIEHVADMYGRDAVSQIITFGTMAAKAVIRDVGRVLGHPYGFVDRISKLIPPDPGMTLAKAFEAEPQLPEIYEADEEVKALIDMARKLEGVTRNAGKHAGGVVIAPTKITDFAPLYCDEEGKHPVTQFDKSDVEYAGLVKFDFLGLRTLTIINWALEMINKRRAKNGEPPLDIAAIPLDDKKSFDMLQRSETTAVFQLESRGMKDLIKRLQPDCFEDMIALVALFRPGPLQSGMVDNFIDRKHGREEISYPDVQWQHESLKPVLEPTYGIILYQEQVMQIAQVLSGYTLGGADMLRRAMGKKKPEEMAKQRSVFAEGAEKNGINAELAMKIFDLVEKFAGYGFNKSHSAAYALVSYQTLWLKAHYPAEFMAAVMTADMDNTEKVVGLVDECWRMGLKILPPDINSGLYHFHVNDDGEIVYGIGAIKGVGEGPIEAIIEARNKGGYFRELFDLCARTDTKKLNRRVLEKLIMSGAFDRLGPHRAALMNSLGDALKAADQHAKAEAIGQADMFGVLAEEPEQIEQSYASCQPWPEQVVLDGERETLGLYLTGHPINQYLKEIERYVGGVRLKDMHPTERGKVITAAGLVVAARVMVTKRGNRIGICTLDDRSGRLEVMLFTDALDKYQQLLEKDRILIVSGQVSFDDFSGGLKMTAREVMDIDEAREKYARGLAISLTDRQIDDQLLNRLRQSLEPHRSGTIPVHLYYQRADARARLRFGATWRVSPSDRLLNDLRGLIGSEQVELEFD
Chain of DNA primase (P0ABS7 whole entry): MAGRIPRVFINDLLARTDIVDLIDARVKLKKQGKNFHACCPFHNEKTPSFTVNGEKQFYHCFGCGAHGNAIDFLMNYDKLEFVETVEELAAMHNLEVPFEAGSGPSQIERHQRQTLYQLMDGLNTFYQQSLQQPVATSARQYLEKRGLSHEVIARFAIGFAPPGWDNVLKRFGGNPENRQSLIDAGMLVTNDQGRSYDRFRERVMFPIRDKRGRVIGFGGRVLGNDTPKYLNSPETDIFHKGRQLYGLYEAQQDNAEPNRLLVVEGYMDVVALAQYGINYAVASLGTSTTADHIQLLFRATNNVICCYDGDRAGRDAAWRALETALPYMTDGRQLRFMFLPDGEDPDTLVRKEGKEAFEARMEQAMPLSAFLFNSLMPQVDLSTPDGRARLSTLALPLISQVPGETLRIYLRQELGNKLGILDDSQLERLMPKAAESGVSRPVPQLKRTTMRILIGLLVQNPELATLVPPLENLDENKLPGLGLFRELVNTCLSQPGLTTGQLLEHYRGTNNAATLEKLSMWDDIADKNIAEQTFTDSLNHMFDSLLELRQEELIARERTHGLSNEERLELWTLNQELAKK
Chain of DNA ligase (B1XA82 whole entry): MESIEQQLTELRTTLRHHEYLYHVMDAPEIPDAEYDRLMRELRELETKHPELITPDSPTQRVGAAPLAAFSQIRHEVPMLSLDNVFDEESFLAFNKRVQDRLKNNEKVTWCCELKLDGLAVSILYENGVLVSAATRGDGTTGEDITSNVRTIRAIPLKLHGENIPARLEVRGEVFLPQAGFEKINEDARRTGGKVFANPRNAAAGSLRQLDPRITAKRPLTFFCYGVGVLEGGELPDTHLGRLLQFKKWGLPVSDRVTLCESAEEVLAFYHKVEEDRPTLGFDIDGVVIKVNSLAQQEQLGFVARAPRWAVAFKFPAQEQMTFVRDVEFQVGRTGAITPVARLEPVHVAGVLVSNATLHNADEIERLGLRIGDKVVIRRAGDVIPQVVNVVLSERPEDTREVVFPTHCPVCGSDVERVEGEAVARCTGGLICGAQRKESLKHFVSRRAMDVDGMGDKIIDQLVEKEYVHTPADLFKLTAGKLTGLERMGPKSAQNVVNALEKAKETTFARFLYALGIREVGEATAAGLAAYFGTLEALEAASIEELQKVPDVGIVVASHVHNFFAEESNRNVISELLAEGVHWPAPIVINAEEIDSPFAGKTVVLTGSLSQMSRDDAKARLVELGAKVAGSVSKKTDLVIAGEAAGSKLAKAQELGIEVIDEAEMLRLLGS
Chain of GlmU (A7ZTU1 whole entry, looked up): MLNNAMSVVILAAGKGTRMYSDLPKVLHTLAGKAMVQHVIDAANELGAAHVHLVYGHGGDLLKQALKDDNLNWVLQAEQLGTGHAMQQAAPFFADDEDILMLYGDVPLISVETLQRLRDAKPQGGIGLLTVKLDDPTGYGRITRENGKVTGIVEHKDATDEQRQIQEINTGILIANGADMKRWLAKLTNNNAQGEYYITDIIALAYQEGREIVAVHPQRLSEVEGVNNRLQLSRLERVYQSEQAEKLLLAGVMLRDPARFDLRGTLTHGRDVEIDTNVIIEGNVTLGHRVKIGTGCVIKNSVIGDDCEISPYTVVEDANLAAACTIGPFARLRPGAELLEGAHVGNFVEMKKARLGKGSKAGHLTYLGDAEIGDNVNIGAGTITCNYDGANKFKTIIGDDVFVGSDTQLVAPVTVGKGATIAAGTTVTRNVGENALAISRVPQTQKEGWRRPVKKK
Chain of DNA helicase (P0ACB1 whole entry): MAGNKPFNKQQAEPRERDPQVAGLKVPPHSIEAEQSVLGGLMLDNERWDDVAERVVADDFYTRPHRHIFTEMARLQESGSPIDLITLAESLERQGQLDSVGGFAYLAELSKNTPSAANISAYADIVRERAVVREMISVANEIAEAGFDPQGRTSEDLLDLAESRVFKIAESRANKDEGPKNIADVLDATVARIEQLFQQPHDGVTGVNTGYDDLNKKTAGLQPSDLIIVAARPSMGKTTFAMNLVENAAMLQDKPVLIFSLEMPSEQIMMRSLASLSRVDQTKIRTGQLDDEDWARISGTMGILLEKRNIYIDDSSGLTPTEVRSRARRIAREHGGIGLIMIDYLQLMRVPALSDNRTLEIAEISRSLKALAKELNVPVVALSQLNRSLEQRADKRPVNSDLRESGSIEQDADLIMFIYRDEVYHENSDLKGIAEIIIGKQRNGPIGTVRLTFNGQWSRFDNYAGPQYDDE

SMILES	relative enzymatic activity [1]	relative enzymatic activity [2]	relative enzymatic activity [3]	relative enzymatic activity [4]	relative enzymatic activity [5]	relative enzymatic activity [6]	relative enzymatic activity [7]	relative enzymatic activity [8]	relative enzymatic activity [9]	relative enzymatic activity [10]	relative enzymatic activity [11]
O=[N+]([O-])c1ccc(O)c2ncccc12	0.501 ± 0.24	0.584 ± 0.12	0.808 ± 0.033	0.979 ± 0.076	0.759 ± 0.023	1.03 ± 0.047	0.765 ± 0.026	0.291 ± 0.12	0.588 ± 0.39	0.989 ± 0.21	0.7483 ± 0.0011
CC[C@H]1OC(=O)[C@H](C)[C@@H](O[C@H]2C[C@@](C)(OC)[C@@H](O)[C@H](C)O2)[C@H](C)[C@@H](O[C@@H]2O[C@H](C)C[C@H](N(C)C)[C@H]2O)[C@](C)(O)C[C@@H](C)C(=O)[C@H](C)[C@@H](O)[C@]1(C)O	0.598 ± 0.22	0.608 ± 0.21	0.92 ± 0.048	0.503 ± 0.71	0.838 ± 0.027	0.9665 ± 0.0044	0.961 ± 0.098	0.848 ± 0.071	0.584 ± 0.39	0.939 ± 0.22	0.863 ± 0.024
CO[C@@H]1[C@@H](OC(=O)c2ccc(C)[nH]2)[C@@H](O)[C@@H](Oc2ccc3c(c2C)OC(=O)[C@H](NC(=O)c2[nH]cc(CC(=O)Nc4cc5ccc(O[C@@H]6OC(C)(C)[C@H](OC)[C@@H](OC(=O)c7ccc(C)[nH]7)[C@H]6O)c(C)c5oc4=O)c2C)C3)CC1(C)C	0.165 ± 0.23	0.0977 ± 0.012	0.835 ± 0.013	0.759 ± 0.06	0.876 ± 0.11	0.892 ± 0.021	0.72 ± 0.087	1.09 ± 0.059	0.869 ± 0.57	1.26 ± 0.26	0.715 ± 0.093
CC(C)(O/N=C(\C(=O)N[C@@H]1C(=O)N2C(C(=O)O)=C(C[n+]3ccccc3)CS[C@H]12)c1csc(N)n1)C(=O)O	0.662 ± 0.56	0.577 ± 0.24	0.86 ± 0.088	1.1 ± 0.22	0.791 ± 0.01	1.01 ± 0.032	0.94 ± 0.075	0.0696 ± 0.019	0.613 ± 0.43	0.935 ± 0.24	0.829 ± 0.16
O=c1[nH]c(=O)n(C2CC(O)C(CO)O2)cc1F (configuration not stated)	0.98 ± 0.053	0.557 ± 0.14	1.15 ± 0.19	1.2 ± 0.26	0.657 ± 0.14	1.09 ± 0.097	1.03 ± 0.036	0.856 ± 0.064	0.597 ± 0.4	0.931 ± 0.18	0.84 ± 0.0053
Nc1nc(/C(=N/O)C(=O)N[C@@H]2C(=O)N3C(C(=O)O)=C(/C=C4\CCN([C@@H]5CCNC5)C4=O)CS[C@H]23)ns1	0.279 ± 0.18	0.389 ± 0.35	0.901 ± 0.11	1.08 ± 0.3	0.816 ± 0.035	0.83 ± 0.021	0.881 ± 0.12	0.0852 ± 0.03	0.57 ± 0.38	1.1 ± 0.069	0.561 ± 0.045
CC(C)(ON=C(C(=O)NC1C(=O)N2C(C(=O)[O-])=C(C[n+]3ccccc3)CSC12)c1csc(N)n1)C(=O)O (configuration not stated)	0.0358 ± 0.051	0.494 ± 0.12	1.08 ± 0.29	0.444 ± 0.021	0.593 ± 0.11	0.79 ± 0.019	0.876 ± 0.015	0.0456 ± 0.016	0.548 ± 0.37	0.924 ± 0.15	0.137 ± 0.0022
N[C@@H]1CN(c2c(F)cc3c(=O)c(C(=O)O)cn([C@@H]4C[C@@H]4F)c3c2Cl)CC12CC2	0.186 ± 0.26	0.435 ± 0.025	0.852 ± 0.06	1.1 ± 0.085	0.84 ± 0.012	0.987 ± 0.012	1 ± 0.11	0.524 ± 0.094	0.591 ± 0.41	1.31 ± 0.28	0.979 ± 0.15
Nc1nc(C(=CCC(=O)O)C(=O)NC2C(=O)N3C(C(=O)O)=CCSC23)cs1 (configuration not stated)	0.16 ± 0.14	0.257 ± 0.0059	1.1 ± 0.24	0.742 ± 0.27	0.682 ± 0.082	0.934 ± 0.01	0.901 ± 0.03	0.0583 ± 0.02	0.575 ± 0.39	0.958 ± 0.24	0.292 ± 0.037
CN(C)C1C(O)=C(C(N)=O)C(=O)C2(O)C(O)=C3C(=O)c4c(O)ccc(Cl)c4C(C)(O)C3CC12.Cl (configuration not stated)	1.15 ± 0.17	0.47 ± 0.023	1.03 ± 0.23	1.35 ± 0.47	0.707 ± 0.21	0.974 ± 0.048	0.961 ± 0.076	0.767 ± 0.014	0.584 ± 0.37	0.93 ± 0.17	0.822 ± 0.027
N[C@@H](C(=O)N[C@@H]1C(=O)N2C(C(=O)O)=C(Cl)CS[C@H]12)c1ccccc1	0.759 ± 0.31	0.537 ± 0.076	1.02 ± 0.078	1.1 ± 0.25	0.801 ± 0.021	0.911 ± 0.035	0.87 ± 0.074	0.168 ± 0.067	0.579 ± 0.39	0.954 ± 0.21	0.766 ± 0.036
NC(C(=O)NC1C(=O)N2C(C(=O)O)=C(Cl)CSC12)c1ccccc1 (configuration not stated)	1.09 ± 0.06	0.441 ± 0.046	1.07 ± 0.039	1.38 ± 0.51	0.74 ± 0.23	0.982 ± 0.015	1.04 ± 0.088	0.0755 ± 0.013	0.58 ± 0.4	0.945 ± 0.26	0.971 ± 0.085
C=CC1=C(C(=O)O)N2C(=O)[C@@H](NC(=O)/C(=N/O)c3csc(N)n3)[C@H]2SC1	0.0537 ± 0.076	0.371 ± 0.1	0.963 ± 0.1	1.16 ± 0.24	0.769 ± 0.027	1.004 ± 0.0086	0.947 ± 0.08	0.119 ± 0.015	0.599 ± 0.41	0.943 ± 0.22	0.785 ± 0.086
C=CC1=C(C(=O)O)N2C(=O)[C@@H](NC(=O)/C(=N\OCC(=O)O)c3csc(N)n3)[C@H]2SC1	0.321 ± 0.084	0.432 ± 0.089	0.941 ± 0.17	1.06 ± 0.23	0.662 ± 0.021	1.046 ± 0.0058	0.886 ± 0.1	0.0787 ± 0.0056	0.606 ± 0.41	0.954 ± 0.18	0.822 ± 0.32
CN(C)C1C(O)=C(C(N)=O)C(=O)C2(O)C(O)=C3C(=O)c4c(O)ccc(Cl)c4C(O)C3CC12.Cl (configuration not stated)	0.59 ± 0.38	0.359 ± 0.13	1.03 ± 0.047	1.16 ± 0.26	0.64 ± 0.12	1.005 ± 0.0054	0.874 ± 0.1	0.133 ± 0.045	0.593 ± 0.41	0.937 ± 0.17	0.804 ± 0.072
CON=C(C(=O)NC1C(=O)N2C(C(=O)O)=C(C[N+]3(C)CCCC3)CSC12)c1csc(N)n1.[Cl-] (configuration not stated)	0.384 ± 0.0047	0.431 ± 0.059	1.345 ± 0.0088	1.28 ± 0.35	0.724 ± 0.23	0.969 ± 0.022	1.02 ± 0.026	0.222 ± 0.0031	0.568 ± 0.37	0.962 ± 0.17	0.897 ± 0.023
CN(C)c1cc(CNCC(C)(C)C)c(O)c2c1C[C@H]1C[C@H]3[C@H](N(C)C)C(=O)[C@H](C(N)=O)C(=O)[C@@]3(O)C(=O)[C@@H]1C2=O	0.256 ± 0.0049	0.355 ± 0.04	0.862 ± 0.018	1.09 ± 0.3	0.671 ± 0.07	0.9877 ± 0.0037	0.49613 ± 0.0003	0.133 ± 0.025	0.578 ± 0.38	1.23 ± 0.068	0.289 ± 0.1
